Compound activity (PubChem)
FECH inh: inhibitors of human ferrochelatase. AID 1671448. 20,000 compounds, 3.3% hits. calls only at 10 µM (by protocol). purified FECH, Ni-mesoporphyrin absorbance 550 nm. P22830;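 active = enzyme reaction rate more than 3 SD below the solvent-only control wells on the same plate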;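 also: lower slope than DMSO wells means FECH inhibition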
Target sequence (P22830 whole entry, looked up): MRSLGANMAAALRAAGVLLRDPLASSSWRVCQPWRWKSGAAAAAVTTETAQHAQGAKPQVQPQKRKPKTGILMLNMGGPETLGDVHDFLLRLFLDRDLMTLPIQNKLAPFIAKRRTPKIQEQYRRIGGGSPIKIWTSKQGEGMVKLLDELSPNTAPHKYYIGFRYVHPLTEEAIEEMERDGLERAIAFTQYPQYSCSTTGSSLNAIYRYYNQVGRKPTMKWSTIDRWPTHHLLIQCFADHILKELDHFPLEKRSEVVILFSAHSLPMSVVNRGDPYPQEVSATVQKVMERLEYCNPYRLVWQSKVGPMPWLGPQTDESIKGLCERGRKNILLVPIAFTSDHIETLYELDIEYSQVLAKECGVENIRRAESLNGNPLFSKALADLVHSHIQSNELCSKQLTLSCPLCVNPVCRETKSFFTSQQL
* hit, by the source's call; i = inactive; + = active, no number. Only a selection was taken, and hits are over-represented in it overall.

SMILES | FECH inh
Cc1cccc(C)c1NCc1cc(=O)n2[nH]c(NCc3ccccc3)nc2n1 | i
Cc1cc(C)n2nc(CN(C(=O)c3ccccc3)c3ccccc3)nc2n1 | i
Cc1ccc(-c2cc(C(=O)NCc3ccc(S(N)(=O)=O)cc3)no2)cc1 | i
Cc1ccsc1[C@@H]1CCN(C(=O)c2cccc(OCC(N)=O)c2)C[C@H]1O | i
COc1ccccc1C(=O)Nc1ccccc1Sc1cc(C)nc2nc(-c3ccccc3)nn12 | i
c1ccc(Cc2nc(CCc3cn4ccccc4n3)n[nH]2)cc1 | i
FC(F)(F)c1ccc(-c2ccnc3[nH]ccc23)nc1 | i
CCOc1ccc(CCNC(=O)c2cccn2-c2nnc(N3CCCCC3)s2)cc1 | i
Cc1cc2nc(CSc3nnc(-c4cc(C)n(C)n4)o3)cc(=O)n2o1 | i
COc1ncc(-c2ccc(NC(C)=O)cc2)c(OC)n1 | i
CCC(C(=O)Nc1ccccc1)n1c(C(=O)OC)cc2ccsc21 (centres undefined) | i
Cc1cccc(CN2CCN(CC(=O)Nc3c(C)cc(C)cc3C)S2(=O)=O)c1 | i
COc1ccccc1N1CCN(Cc2cc(=O)n3[nH]c(-c4cccc(C)c4)nc3n2)CC1 | +
Cc1cnc(CN(C)CC(=O)Nc2cccc(F)c2C)[nH]1 | +
CC(CCc1ccccc1)NC(=O)CN1c2ccc(Br)cc2-c2ccccc2S1(=O)=O (centres undefined) | i
CCOc1ccccc1NC(=O)NCCc1nc2cccnc2n1Cc1ccc(C)cc1 | i
O=C(NC1CCCCC1)c1nc[nH]c1C(=O)NCc1cccc(C(F)(F)F)c1 | +
c1ccc(N2CCCN(Cc3ccc(C4CCCO4)s3)CC2)cc1 (centres undefined) | i
NS(=O)(=O)c1ccc(CCNC(=O)Cc2csc(NC(=O)Nc3cccc(Cl)c3)n2)cc1 | i
CCN1CCCC1CNC(=O)C1CCN(c2ccc(-c3cccs3)nn2)CC1 (centres undefined) | i
CN1CCC(C)(CNC(=O)c2ccc(Cn3cccn3)o2)C1 (centres undefined) | i
O=C(Nc1nc2n(n1)C(c1ccc(F)cc1)C=C(c1ccccc1)N2)c1ccccc1 (centres undefined) | +
CN1CC2(CCN(Cc3ccc(C(F)(F)F)c(F)c3)C2)OC1=O (centres undefined) | i
CCn1nc(C(=O)O)c2c1CCN(C(=O)C(c1cccnc1)N1CCCC1)C2 (centres undefined) | i
CC(C)CC(=O)Nc1nc2n(n1)C(c1ccccc1Cl)C=C(c1ccc(Cl)cc1)N2 (centres undefined) | i
SMILES | FECH inh
CCN1C(SCC(=O)Nc2cc(OC)cc(OC)c2)=NS(=O)(=O)c2ccccc21 | i
CCCNC(=O)c1[nH]cnc1C(=O)NC1CCCCNC1=O (centres undefined) | i
CCOc1ccc(-c2cc(C(=O)NCc3ccc(S(N)(=O)=O)cc3)no2)cc1 | +
O=C(CN1CCN(Cc2ccc(Cl)cc2)S1(=O)=O)Nc1cccc(Cl)c1 | i
O=C(CN1c2ccc(Br)cc2-c2ccccc2S1(=O)=O)NC1CC1 | +
O=C(O)CCCC(=O)Nc1nc2n(n1)C(c1ccc(Cl)cc1)C=C(c1ccc(Cl)cc1)N2 (centres undefined) | i
COc1ccc(NC(=O)CSc2cc(N3CCCCC3)ncn2)cc1OC | i
Cc1ncc(-c2c(-c3ccccc3)ncn2CCc2cccs2)[nH]1 | +
Cc1nc2ncnn2c(Sc2ccc(NC(=O)Nc3ccc(F)cc3F)cc2)c1C | i
CC(C)Cc1ccc(S(=O)(=O)N2CCN(c3cc(-c4ccc(F)cc4)ncn3)CC2)cc1 | i
O=C(CN1C(=O)C2CCCCN2C(=O)c2ccccc21)NC1CCCCCC1 (centres undefined) | i
Cc1ccc(N(Cc2nc3nc(C)c(Cl)c(C)n3n2)C(=O)C(C)C)cc1 | i
Cc1nn(-c2cc(N3CCCC3)ncn2)c(C)c1CCC(=O)NC1CCCCCC1 | i
COc1ccc(CNc2nc3nc(CNc4ccc(F)cc4)cc(=O)n3[nH]2)cc1 | +
NS(=O)(=O)c1ccc(CCNC(=O)CCCN2C(=O)c3cccnc3Sc3ccccc32)cc1 | i
CCC(=O)Nc1ccccc1-c1nnc(SCC(=O)Nc2ccccc2)[nH]c1=O | i
CCc1nnc(CN(C)c2nccc(CCC(F)(F)F)n2)o1 | i
CCCCC(=O)NC1CC(=O)N(c2cccc(OC)c2)C1 (centres undefined) | i
Cc1ccccc1NCc1cc(=O)n2[nH]c(NCc3ccccc3Cl)nc2n1 | +
O=C(c1ccc(-c2ccccc2)cc1)C1CCCN(Cc2cc(=O)[nH]c(=O)[nH]2)C1 (centres undefined) | i
C=CCN(C(=O)C(=O)N1CCCCC1C)C(C)C (centres undefined) | i
Cc1nc(C(=O)N(Cc2ccc(F)cc2)CC2CCCO2)cs1 (centres undefined) | i
COCCNc1nc(Nc2ccc(F)cc2)c2cnn(-c3ccccc3)c2n1 | i
O=C(CN1CCCN(Cc2ccccc2Cl)S1(=O)=O)Nc1cc(F)ccc1F | i
